Here are results for 20 compounds from PubChem BioAssay (Tox21).

In assay [1] the target is Thyrotropin-releasing hormone receptor (Homo sapiens) (UniProt P34981). As to the kind of experiment: qHTS assay to identify small molecule agonists of the thyrotropin-releasing hormone receptor (TRHR) signaling pathway (AID 1346891; calls by dose curve;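 further: HEK293 cells expressing TRHR with calcium dye readout; series mostly up to about 58 µM; on the % scale 0 is the no-effect control and ±100 the full control effect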). In a few lines: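 In 1536-format, 1500 TRHR-Hek293 cells per well grew 18 h, took up calcium dye for 2 h at 37 °C, received compound, and were read kinetically; 15-point titrations, triplicates.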
Sequence of Thyrotropin-releasing hormone receptor (Homo sapiens) (P34981 whole entry, looked up): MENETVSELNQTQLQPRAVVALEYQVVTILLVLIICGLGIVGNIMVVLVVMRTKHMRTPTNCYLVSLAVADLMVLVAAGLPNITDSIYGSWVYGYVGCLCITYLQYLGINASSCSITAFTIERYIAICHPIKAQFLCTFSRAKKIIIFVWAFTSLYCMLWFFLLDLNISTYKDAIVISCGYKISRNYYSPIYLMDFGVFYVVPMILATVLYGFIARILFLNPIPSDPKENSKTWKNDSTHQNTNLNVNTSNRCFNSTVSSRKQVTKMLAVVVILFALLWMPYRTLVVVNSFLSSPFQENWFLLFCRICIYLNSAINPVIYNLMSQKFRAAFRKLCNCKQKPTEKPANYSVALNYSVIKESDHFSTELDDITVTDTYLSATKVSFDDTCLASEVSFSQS
In general terms: qHTS replaces the single test concentration by a dilution series.

The nature of assay [2]: Caspase-3/7 induction in HepG2 cells by small molecules, qHTS assay (AID 1346978). Further: on the % scale 0 is the no-effect control and ±100 the full control effect; nearly all actives have a fitted effect of over 15% in size. The gist of the method:
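Caspase-3/7 induction was measured by Caspase-Glo 3/7 luminescence (30 min, room temperature) after a 17 hr compound exposure of wild-type HepG2 cells seeded at 2,000 per well and pre-incubated 5 hr.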

The nature of assay [3]: Caspase-3/7 induction in HepG2 cells by small molecules, qHTS cell viability counter screen (AID 1346981). Further: nearly all actives have a fitted effect of over 30% in size. Further: potency means the concentration at half of the fitted maximal effect. The gist of the method: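 Viability determined by CellTiter-Fluor fluorescence in HepG2 wells also used for the luminescent Caspase-Glo 3/7 read. Compounds were present for 16 hr at 37 C, 5% CO2 before reagent addition.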
Assay [4] deals with Nuclear receptor subfamily 1 group I member 2 (Homo sapiens) (UniProt O75469). Put plainly: Human pregnane X receptor (PXR) small molecule agonists, qHTS assay (AID 1346982). Further: nearly all actives have a fitted effect of over 35% in size. Further: potency means the concentration at half of the fitted maximal effect. On activation: on the % scale 0 is the no-effect control and ±100 the full control effect. The gist of the method:
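Compound-induced hPXR transactivation of a CYP3A4 luciferase reporter was scored in HepG2 PXR-Luc cells over 24 hr at 37 C, 5% CO2, by luminescence.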

For assay [5] the target is unchanged. As to the kind of experiment: CYP3A4 induction through human pregnane X receptor (PXR) by small molecules, qHTS assay (AID 1346984). Further: potency means the concentration at half of the fitted maximal effect; nearly all actives have a fitted effect of over 40% in size. In a few lines: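 Readings come from a luciferase reporter: DPX-2 cells, which are HepG2 cotransfected with PXR and a CYP3A4-promoter construct, were exposed to test compounds for 24 h at 37C before One-Glo detection.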
Assay [6] addresses Cytochrome P450 2D6 (Homo sapiens) (UniProt P10635). As to the kind of experiment: Cytochrome P450 Family 2 Subfamily D Member 6 (CYP2D6) small molecule antagonists: luciferase reporter qHTS assay (AID 1671196). Further: nearly all actives have a fitted effect of over 50% in size. Further: potency means the concentration at half of the fitted maximal effect. The gist of the method: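 Each well received CYP2D6 with its proluciferin substrate and chemical, sat 10 min, then got NADPH regeneration solution for 1 h at room temperature. Luminescence in RLU served as the activity measure.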
On the technique in general: Reporter assays use an easily measured gene product as a stand-in for the process of interest.

The target of assay [7] is Cytochrome P450 1A2 (Homo sapiens) (UniProt P05177). As to the kind of experiment: Cytochrome P450 Family 1 Subfamily A Member 2 (CYP1A2) small molecule antagonists: luciferase reporter qHTS assay (AID 1671199). Further: nearly all actives have a fitted effect of over 50% in size. Further: potency means the concentration at half of the fitted maximal effect. In a few lines: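 Enzymatic CYP1A2 assay, human, luminescent: 10 min compound–enzyme–substrate preincubation, 1 h NADPH-dependent turnover, 20 min detection step, room temperature throughout. Reduced light indicates lower CYP1A2 activity.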
Sequence of Cytochrome P450 1A2 (Homo sapiens) (P05177 whole entry, looked up): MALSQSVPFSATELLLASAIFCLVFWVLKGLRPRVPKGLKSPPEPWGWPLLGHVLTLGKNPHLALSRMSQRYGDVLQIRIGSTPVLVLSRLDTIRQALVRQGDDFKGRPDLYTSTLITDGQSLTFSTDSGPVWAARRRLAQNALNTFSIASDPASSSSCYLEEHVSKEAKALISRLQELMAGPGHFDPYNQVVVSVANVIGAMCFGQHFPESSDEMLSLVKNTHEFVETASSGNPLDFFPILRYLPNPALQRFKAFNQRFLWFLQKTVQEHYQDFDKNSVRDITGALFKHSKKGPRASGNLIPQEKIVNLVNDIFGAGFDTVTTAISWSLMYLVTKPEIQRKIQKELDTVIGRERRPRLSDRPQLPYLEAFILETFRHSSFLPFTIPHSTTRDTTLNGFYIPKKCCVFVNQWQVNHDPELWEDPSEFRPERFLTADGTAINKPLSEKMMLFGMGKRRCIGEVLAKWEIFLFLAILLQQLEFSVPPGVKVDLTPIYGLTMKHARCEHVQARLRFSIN

In assay [8] the target is Voltage-gated inwardly rectifying potassium channel KCNH2 (Homo sapiens) (UniProt Q12809). Put plainly: Human Ether-a-go-go-Related Gene (hERG) channel small molecule antagonists: fluorescence cell-based qHTS assay (AID 1671200). Further: nearly all actives have a fitted effect of over 50% in size. Further: potency means the concentration at half of the fitted maximal effect. The gist of the method:
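Measured: Tl+ flux via fluorescence (480/540 nm) in hERG-expressing U2OS cells after 1 h dye loading at room temperature.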

Assay [9] deals with Cytochrome P450 3A4 (Homo sapiens) (UniProt P08684). As to the kind of experiment: Cytochrome P450 Family 3 Subfamily A Member 4 (CYP3A4) small molecule antagonists: luciferase reporter qHTS assay (AID 1671201). Further: nearly all actives have a fitted effect of over 50% in size. Further: potency means the concentration at half of the fitted maximal effect. In a few lines: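 Setup: enzyme-substrate mix, compound pin transfer, 10 min RT. Reaction: NADPH regeneration solution, 1 h RT. Readout: detection reagent stops turnover, luminescence measured after 20 min, expressed in relative luminescence units.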
Sequence of Cytochrome P450 3A4 (Homo sapiens) (P08684 whole entry, looked up): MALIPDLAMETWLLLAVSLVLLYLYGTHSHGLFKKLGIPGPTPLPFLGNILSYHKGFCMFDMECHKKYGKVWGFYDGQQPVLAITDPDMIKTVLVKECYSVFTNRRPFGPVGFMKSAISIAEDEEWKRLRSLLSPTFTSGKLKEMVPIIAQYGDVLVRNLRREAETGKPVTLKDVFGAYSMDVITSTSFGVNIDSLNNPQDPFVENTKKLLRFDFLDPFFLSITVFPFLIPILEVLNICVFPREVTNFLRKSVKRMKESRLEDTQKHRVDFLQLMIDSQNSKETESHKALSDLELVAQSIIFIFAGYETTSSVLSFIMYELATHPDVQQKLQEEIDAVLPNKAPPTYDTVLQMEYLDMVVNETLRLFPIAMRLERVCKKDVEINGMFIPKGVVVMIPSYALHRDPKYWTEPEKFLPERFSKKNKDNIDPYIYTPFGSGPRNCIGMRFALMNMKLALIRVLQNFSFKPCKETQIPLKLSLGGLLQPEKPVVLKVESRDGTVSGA

A short description of assay [10]: Caspase-3/7 induction in CHO-K1 cells by small molecules, qHTS cell viability counter screen (AID 1346979). Further: nearly all actives have a fitted effect of over 35% in size. Further: potency means the concentration at half of the fitted maximal effect. In a few lines:
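To flag cytotoxic compounds, treated CHO-K1 wild-type cells were given CellTiter-Fluor at 16hr and read fluorescently after 1hr at 37C; the caspase-3/7 luminescence was measured in these same wells.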

Assay [11] in a line: Caspase-3/7 induction in CHO-K1 cells by small molecules, qHTS assay (AID 1346980). Further: on the % scale 0 is the no-effect control and ±100 the full control effect; nearly all actives have a fitted effect of over 15% in size. In a few lines: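 Luminescent Caspase-Glo 3/7 read (30min, room temperature) quantified apoptosis induction. Cells were wild-type CHO-K1, treated with compound for 17hr at 37 C and 5% CO2.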
For assay [12], the target named is Cytochrome P450 2C19 (Homo sapiens) (UniProt P33261). As to the kind of experiment: Cytochrome P450 Family 2 Subfamily C Member 19 (CYP2C19) small molecule antagonists: luciferase reporter qHTS assay (AID 1671197). Further: nearly all actives have a fitted effect of over 65% in size. Further: potency means the concentration at half of the fitted maximal effect. The gist of the method:
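Compounds were tested on CYP2C19 activity via proluciferin conversion to luciferin. The 37C, 1 h reaction followed NADPH addition; detection reagent stopped it.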

For assay [13], the target named is Cytochrome P450 2C9 (Homo sapiens) (UniProt P11712). As to the kind of experiment: Cytochrome P450 Family 2 Subfamily C Member 9 (CYP2C9) small molecule antagonists: luciferase reporter qHTS assay (AID 1671198). Further: nearly all actives have a fitted effect of over 50% in size. Further: potency means the concentration at half of the fitted maximal effect. The gist of the method:
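Enzyme-substrate mix preincubated with compound 10 min at room temperature; reaction started with NADPH regeneration solution, 1 h 37C. Luminescent luciferin product read after 20 min detection reagent.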

Assay [14] has as its target Nuclear receptor subfamily 1 group I member 2 (Rattus norvegicus) (UniProt Q9R1A7). Put plainly: Rat pregnane X receptor (rPXR) activation by small molecules, qHTS assay (AID 1346983). Further: on the % scale 0 is the no-effect control and ±100 the full control effect; nearly all actives have a fitted effect of over 20% in size. As to conditions: rPXR luciferase reporter cells, One-Glo luminescence, 24 h; max activation: hits give high values. In a few lines: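 Luminescent readout (One-Glo luciferase, 30 min room temperature) followed 24 hr compound treatment at 37 C of rPXR cells plated 2,000 per well and preincubated 5hr; qHTS format with compounds delivered in DMSO.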

Assay [15] addresses Nuclear receptor subfamily 1 group I member 2 (Homo sapiens) (UniProt O75469). As to the kind of experiment: Human pregnane X receptor (PXR) activation by small molecules, qHTS assay (AID 1346985). Further: potency means the concentration at half of the fitted maximal effect; nearly all actives have a fitted effect of over 40% in size. The gist of the method: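 DPX-2 cells (HepG2 co-transfected with a PXR response element and a CYP3A4-promoter luciferase construct) were seeded at 2,000 per well, rested 5 hr at 37C, then exposed to DMSO-dissolved compounds for 24 hr. Activation was read as luciferase luminescence.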

Structures are written as SMILES. A number with no mark means an inactive call. Records with an inconclusive call do not appear. Calls of active or inactive are those of the source. Unless noted, the call rests on the fitted dose curve; in most records, active means well fitted curve in the direction sought with a large enough effect in the repeat runs; inconclusive means weak or mixed curves; inactive means no such curve, though single readings can be large; an effect the other way counts as inactive or inconclusive.

Sequence of Cytochrome P450 2D6 (Homo sapiens) (P10635 whole entry, looked up): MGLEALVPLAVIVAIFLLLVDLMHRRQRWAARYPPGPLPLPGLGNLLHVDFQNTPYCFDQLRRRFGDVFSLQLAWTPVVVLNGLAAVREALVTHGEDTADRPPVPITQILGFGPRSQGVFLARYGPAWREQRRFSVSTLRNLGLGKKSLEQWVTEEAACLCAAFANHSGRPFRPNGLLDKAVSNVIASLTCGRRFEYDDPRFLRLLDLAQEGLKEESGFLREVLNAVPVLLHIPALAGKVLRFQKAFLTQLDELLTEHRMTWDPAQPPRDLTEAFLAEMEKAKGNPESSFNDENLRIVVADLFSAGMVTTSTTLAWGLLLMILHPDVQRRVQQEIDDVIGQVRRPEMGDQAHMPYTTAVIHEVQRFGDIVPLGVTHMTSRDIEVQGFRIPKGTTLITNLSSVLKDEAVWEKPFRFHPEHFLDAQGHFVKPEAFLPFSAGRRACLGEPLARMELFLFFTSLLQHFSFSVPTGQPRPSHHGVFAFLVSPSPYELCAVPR
Sequence of Cytochrome P450 2C9 (Homo sapiens) (P11712 whole entry, looked up): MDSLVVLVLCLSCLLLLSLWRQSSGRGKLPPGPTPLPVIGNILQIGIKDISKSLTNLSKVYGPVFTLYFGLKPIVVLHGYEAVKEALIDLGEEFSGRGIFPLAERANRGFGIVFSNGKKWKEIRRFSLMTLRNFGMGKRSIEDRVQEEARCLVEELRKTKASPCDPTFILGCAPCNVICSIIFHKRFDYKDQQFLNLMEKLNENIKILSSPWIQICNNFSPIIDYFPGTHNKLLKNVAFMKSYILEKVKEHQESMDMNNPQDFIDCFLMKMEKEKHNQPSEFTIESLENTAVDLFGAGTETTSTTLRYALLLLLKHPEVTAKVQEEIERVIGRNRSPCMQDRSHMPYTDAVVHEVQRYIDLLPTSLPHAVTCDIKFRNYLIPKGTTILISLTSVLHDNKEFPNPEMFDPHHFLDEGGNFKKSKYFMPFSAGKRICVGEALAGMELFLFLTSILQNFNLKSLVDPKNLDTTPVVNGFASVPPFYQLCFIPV
Sequence of Cytochrome P450 2C19 (Homo sapiens) (P33261 whole entry, looked up): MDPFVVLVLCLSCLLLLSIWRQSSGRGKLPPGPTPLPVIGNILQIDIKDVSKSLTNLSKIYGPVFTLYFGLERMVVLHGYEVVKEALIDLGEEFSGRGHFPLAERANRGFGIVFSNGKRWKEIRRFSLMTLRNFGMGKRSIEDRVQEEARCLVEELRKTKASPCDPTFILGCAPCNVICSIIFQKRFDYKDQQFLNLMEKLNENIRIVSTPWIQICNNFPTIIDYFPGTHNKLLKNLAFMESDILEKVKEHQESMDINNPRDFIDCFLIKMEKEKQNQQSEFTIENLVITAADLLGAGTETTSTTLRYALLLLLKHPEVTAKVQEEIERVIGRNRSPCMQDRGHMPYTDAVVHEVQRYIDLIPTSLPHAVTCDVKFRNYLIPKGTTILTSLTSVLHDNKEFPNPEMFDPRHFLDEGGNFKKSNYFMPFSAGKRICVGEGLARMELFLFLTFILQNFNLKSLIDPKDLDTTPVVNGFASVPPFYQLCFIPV
Sequence of Voltage-gated inwardly rectifying potassium channel KCNH2 (Homo sapiens) (Q12809 whole entry, looked up): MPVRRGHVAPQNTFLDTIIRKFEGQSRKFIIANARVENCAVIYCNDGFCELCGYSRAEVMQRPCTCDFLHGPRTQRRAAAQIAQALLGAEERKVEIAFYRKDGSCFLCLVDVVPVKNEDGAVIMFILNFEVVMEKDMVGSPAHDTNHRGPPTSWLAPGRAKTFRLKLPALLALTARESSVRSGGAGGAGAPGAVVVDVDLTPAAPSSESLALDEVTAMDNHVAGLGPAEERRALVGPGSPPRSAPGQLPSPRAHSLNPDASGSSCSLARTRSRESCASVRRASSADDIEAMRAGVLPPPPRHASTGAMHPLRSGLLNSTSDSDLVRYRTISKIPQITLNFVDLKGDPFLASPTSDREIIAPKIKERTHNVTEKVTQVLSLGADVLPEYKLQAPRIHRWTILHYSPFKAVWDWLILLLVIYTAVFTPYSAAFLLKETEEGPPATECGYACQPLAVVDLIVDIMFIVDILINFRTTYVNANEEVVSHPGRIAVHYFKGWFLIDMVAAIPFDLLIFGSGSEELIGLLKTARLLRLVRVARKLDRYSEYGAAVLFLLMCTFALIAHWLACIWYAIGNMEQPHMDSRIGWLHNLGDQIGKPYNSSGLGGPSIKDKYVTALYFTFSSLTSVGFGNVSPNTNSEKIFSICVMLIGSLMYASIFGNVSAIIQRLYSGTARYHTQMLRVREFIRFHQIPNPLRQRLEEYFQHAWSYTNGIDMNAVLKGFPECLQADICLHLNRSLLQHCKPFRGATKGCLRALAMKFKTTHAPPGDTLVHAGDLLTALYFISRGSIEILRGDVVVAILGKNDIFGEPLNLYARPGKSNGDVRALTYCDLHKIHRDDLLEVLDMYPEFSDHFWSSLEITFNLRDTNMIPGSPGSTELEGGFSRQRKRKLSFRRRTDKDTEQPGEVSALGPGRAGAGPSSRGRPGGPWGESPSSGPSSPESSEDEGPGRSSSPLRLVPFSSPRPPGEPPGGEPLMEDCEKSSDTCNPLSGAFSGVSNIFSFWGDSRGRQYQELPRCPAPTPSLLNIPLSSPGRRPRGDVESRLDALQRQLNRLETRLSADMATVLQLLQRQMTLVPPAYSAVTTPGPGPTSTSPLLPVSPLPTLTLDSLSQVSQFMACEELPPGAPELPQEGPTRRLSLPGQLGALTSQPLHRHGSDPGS
Sequence of Nuclear receptor subfamily 1 group I member 2 (Homo sapiens) (O75469 whole entry, looked up): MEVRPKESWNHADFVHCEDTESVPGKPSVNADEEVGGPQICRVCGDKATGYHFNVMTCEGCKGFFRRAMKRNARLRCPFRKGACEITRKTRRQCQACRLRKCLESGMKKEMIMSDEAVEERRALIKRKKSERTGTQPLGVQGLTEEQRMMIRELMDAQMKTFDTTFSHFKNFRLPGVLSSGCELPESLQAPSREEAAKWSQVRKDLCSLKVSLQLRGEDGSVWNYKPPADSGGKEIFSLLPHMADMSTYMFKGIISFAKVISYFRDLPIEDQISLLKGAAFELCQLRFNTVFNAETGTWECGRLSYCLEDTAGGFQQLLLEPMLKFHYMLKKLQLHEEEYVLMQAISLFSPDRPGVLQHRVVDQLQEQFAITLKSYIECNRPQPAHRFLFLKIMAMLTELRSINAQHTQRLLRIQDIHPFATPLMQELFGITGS
Sequence of Nuclear receptor subfamily 1 group I member 2 (Rattus norvegicus) (Q9R1A7 whole entry, looked up): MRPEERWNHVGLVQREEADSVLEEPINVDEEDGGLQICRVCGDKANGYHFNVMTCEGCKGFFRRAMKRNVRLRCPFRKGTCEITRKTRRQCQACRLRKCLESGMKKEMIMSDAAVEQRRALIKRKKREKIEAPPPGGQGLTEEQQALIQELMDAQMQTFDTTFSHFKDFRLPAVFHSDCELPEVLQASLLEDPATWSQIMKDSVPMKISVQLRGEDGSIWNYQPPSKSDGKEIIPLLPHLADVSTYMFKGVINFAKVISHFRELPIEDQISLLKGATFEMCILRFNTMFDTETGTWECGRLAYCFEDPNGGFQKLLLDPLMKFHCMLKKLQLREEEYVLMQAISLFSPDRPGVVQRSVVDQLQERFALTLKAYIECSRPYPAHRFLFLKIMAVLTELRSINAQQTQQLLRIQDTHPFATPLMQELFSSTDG

`C[C@]12CCC(=O)C=C1[C@@H]1C[C@@H]1[C@H]1[C@@H]3[C@@H]4C[C@@H]4[C@@]4(CCC(=O)O4)[C@@]3(C)CC[C@@H]12`: in assay [1], the compound was classed as inactive. In addition, the Potency entry in assay [2], in [3], in assay [4], in [6], in [7] and in assay [8] was “inactive” in each case. Further, the Potency entry in [9] was “inactive”. Also, in assay [5], the Potency is 11.2 µM (active).

For the compound `Cc1ccc(Cl)c(OCC(O)CNC(C)(C)C)c1` (centres undefined), the call in assay [1] was inactive. Also, the Potency entry in [2], in assay [10], in assay [11], in assay [3], in assay [12] and in assay [13] was “inactive” in each case. Moreover, the Potency entry in assay [7] and in assay [9] was “inactive” each time. Also, the Potency in assay [6] was 1.1 µM (active).

As to `CCn1nc(Cc2ccccc2)cc1C1CCN(C[C@H]2C[C@H](N(C)[C@@H](C(=O)O)C(C)C)C[C@@H]2c2cccc(F)c2)CC1`, the result in assay [1] was inactive. For the same compound, the Potency entry in assay [2], in assay [10], in assay [11] and in [4] was “inactive” in each case. Besides, the Potency is 35.6 µM (active) in [6] and 13.8 µM (active) in assay [8].

Take `C=CC(=O)NC(C)(C)C`: the compound was called inactive in [1]. Further, the Potency entry in assay [2], in [10], in [11], in assay [3], in assay [4] and in [6] was “inactive” each time. The Potency entry in assay [13], in [8] and in assay [9] was “inactive” throughout.

Regarding `O=c1[nH]nc(-c2ccc([N+](=O)[O-])o2)o1`, the compound was called inactive in assay [1]. The Potency result in assay [2], in assay [11], in assay [8] and in assay [9] was “inactive” throughout. Also, the Potency in assay [10] is 61.1 µM (active); in assay [3] it was 54.5 µM (active); in assay [4], 61.1 µM (active); in [12], 79.6 µM (active); in [7] it was 31.7 µM (active).

Consider `COc1cccc([C@H](O)C2CCN(CCc3ccc(F)cc3)CC2)c1OC`, for which the compound was called inactive in assay [1]. Further, the Potency entry in assay [2], in [10], in assay [11], in assay [3], in [4] and in [13] was “inactive” in each case. The Potency entry in assay [7] and in assay [9] was “inactive” in each case. Further, the Potency in assay [6] is 2 µM (active).

As for `O=C(O)COCC(=O)O`, the call in assay [1] was inactive. The Potency result in assay [10], in [11], in assay [3], in [4], in assay [6] and in assay [12] was “inactive” in each case. Also, the Potency entry in [7], in assay [8] and in assay [9] was “inactive” in each case.

As for `C/C(=C\C(C)CC(C)CC(C)C)C1CC(=O)OC1=O` (centres undefined), in assay [1], the compound was classed as inactive. The Potency result in [2], in [10], in [11], in assay [3], in assay [4] and in assay [7] was “inactive” in each case. Further, in assay [9], the Potency entry is “inactive”. Besides, the Potency in assay [6] was 35.6 µM (active); in [13], 56.4 µM (active).

On to `CC(C)Cc1nccs1`, for which, in assay [1], the call was inactive. The Potency entry in assay [2], in assay [10], in assay [3], in [4] and in assay [9] was “inactive” each time. The Potency in [6] was 12.9 µM (active).

Consider `CCOc1cc(OCC)c(C(C)=O)cc1OCC`, for which, in assay [1], the result was inactive. Further, the Potency result in assay [2], in [11] and in assay [8] was “inactive” throughout. Besides, the Potency was 26.8 µM (active) in [10]; 42.5 µM (active) in assay [3]; 26.8 µM (active) in assay [4]; 69.8 µM (active) in assay [12]; 1.11 µM (active) in [7]; 35 µM (active) in assay [9].

Regarding `Cc1c(Cl)cccc1Nc1ccccc1C(=O)O`, the compound was called inactive in assay [1]. Besides, the Potency entry in assay [2], in [10], in [11], in assay [3], in assay [6] and in [8] was “inactive” in each case. For the same compound, the Potency result in assay [9] was “inactive”. In [13], the Potency is 17.4 µM (active).

With `CCCCC(CC)COCCC#N` (centres undefined), the call in assay [1] was inactive. The Potency entry in [10], in assay [11], in assay [3], in [4], in assay [6] and in assay [7] was “inactive” each time. Further, the Potency entry in assay [8] and in assay [9] was “inactive” in each case.

On to `Cc1nc(C)c(C)nc1C`, for which the call in assay [1] was inactive. Further, the Potency result in assay [2], in [10], in assay [11], in assay [3], in assay [4] and in [6] was “inactive” throughout. The Potency result in [13], in [8] and in assay [9] was “inactive” in each case. Also, the Potency in [7] was 35.6 µM (active).

Consider `CC(C)CC(C)(C)C`, for which the compound was classed as inactive in assay [1]. For the same compound, the Potency entry in [10], in assay [11], in assay [3], in assay [4] and in [8] was “inactive” each time. Further, the Potency in assay [6] was 36.9 µM (active); in assay [12], 20.8 µM (active); in [13], 36.9 µM (active); in [7], 7.37 µM (active); in [9], 32.9 µM (active).

For `O=C1CCCN1CCO`, the compound was called inactive in assay [1]. In addition, the Potency entry in assay [10], in assay [11], in assay [3], in assay [4], in [6] and in assay [12] was “inactive” throughout. The Potency entry in assay [13], in assay [8] and in assay [9] was “inactive” throughout. Also, the Potency in assay [7] is 39.9 µM (active).

`CC(C)(Cc1c[nH]c2ccccc12)NCC(O)COc1ccccc1C#N` (centres undefined): the result in assay [1] was inactive. Besides, the Potency entry in assay [2], in [10], in assay [3], in [4] and in assay [9] was “inactive” each time. For the same compound, the max activation in [14] was 11.7%. Moreover, the Potency in assay [5] is 12.6 µM (active); in assay [15] it was 28.2 µM (active).

Consider `OCCCO`, for which, in assay [1], the result was inactive. In addition, the Potency result in [2], in assay [10], in [11], in [3], in [4] and in assay [6] was “inactive” each time. Besides, the Potency result in assay [13], in [7], in assay [8] and in assay [9] was “inactive” each time.

Turning to `CC(C)Oc1ccccc1O`, the outcome in assay [1] was inactive. For the same compound, the Potency entry in [2], in assay [10], in [11], in [3], in assay [4] and in assay [6] was “inactive” each time. In addition, the Potency result in [13], in assay [7], in [8] and in [9] was “inactive” in each case.

On to `CC(=O)Nc1ccccc1O`, for which, in assay [1], the compound was called inactive. Besides, the Potency entry in assay [10], in [3] and in [8] was “inactive” in each case.

In the case of `CCC(CC)C(=O)O`, the result in assay [1] was inactive. The Potency result in assay [10], in [3], in assay [4], in assay [6], in assay [12] and in assay [13] was “inactive” each time. Besides, the Potency entry in assay [7], in assay [8] and in assay [9] was “inactive” in each case.
